# Experimental data from PubChem BioAssay (Tox21).
# Results filed as inconclusive are left out. Entries that show only a call come without a potency. Calls of active or inactive are those of the source. The call rests on the fitted dose curve; in most records, active means well fitted cell-killing curve with a large enough effect in the repeat runs; inconclusive means weak or mixed curves, or effect the other way; inactive means flat fitted curve, though single readings scatter.
# Assay: qHTS assay to identify small molecule antagonists of the retinoid acid receptor (RAR) signaling pathway - cell viability counter screen (AID 1159551); further: nearly all actives have a fitted effect of over 35% in size
# Conditions: C3RL4 cells viability, ATP luminescence (CellTiter-Glo), 6 h; series mostly up to 92.4 µM
# Description: U.S. Tox21 Program National Center for Advancing Translational Sciences [NCATS] NIH Chemical Genomics Center [NCGC] U.S. Environmental Protection Agency [EPA] National Institutes of Environmental Health Sciences [NIEHS] National Toxicology Program [NTP] U.S. Food and Drug Administration [FDA] Tox21 Assay Overview: All-trans Retinoic acid (atRA) is the potent natural metabolite of retinol and plays an important role in normal embryonic development and maintenance of cellular phenotype in adult animals. atRA is the activating ligand for the retinoic acid receptors (RARs) which form heterodimers with retinoid X receptors (RXRs) on the retinoic acid response element (RARE). Through activation of the RAR/RXRs nuclear receptors, atRA regulates the transcription of a large number of protein-coding genes and regulatory RNAs. Intracellular levels of atRA are controlled by the retinol signaling pathway (RSP) that regulates the biosynthesis and catabolism of atRA to maintain physiological levels. Chemicals that interfere with the RSP can cause abnormal intracellular levels of atRA and therefore are potential developmental toxicants. To assess compounds for the potential adverse effect on embryonic development through interfering with retinol signaling, a cell-based RARE luciferase reporter gene assay was used. C3RL4 cell line (OARSA/CFSAN/FDA, Laurel, MD) was used to screen Tox21 10K compound library for identifying inhibitors of the RSP. Also cytotoxicity was assessed by determining the viability of cells based on the quantitation of ATP.
# Tox21 Assay Protocol Summary: C3RL4 cells were seeded at 1,000/well in 4 uL of assay medium into white solid 1,536-well tissue culture plates (Greiner Bio-One North America Inc. Monroe, NC) using a Multidrop Combi (Thermo Scientific, Waltham, MA) dispenser. After incubation at 37 C and 5% CO2 for an overnight, 23 nL of compounds dissolved in DMSO, positive control or DMSO only were transferred by a Pintool station (Kalypsys, San Diego, CA). One ul of 1 uM (final concentration) of Retinol was added right after the compound addition by using a Flying Reagent Dispenser (FRD) (Aurora Discovery, San Diego, CA). After 6 hr incubation at 37 C and 5% CO2, 5 uL of CellTiter-Glo reagent (Promega Corporation, Madison, WI) was added to each assay plate using an FRD. Luminescence was quantified on a ViewLux plate reader (PerkinElmer, Waltham, MA) after 30 min incubation at room temperature.
row,SMILES,Potency
1,S=C(S)NCCNC(=S)S,inactive
2,CC[C@H](C)[C@H](N)C(=O)O,inactive
3,CCOC(=S)SSC(=S)OCC,inactive
4,CCCCCOC(=O)COc1cc(N2C(=O)C3=C(CCCC3)C2=O)c(F)cc1Cl,inactive
5,Cc1ccccn1,inactive
6,CC(=O)OCCc1ccccc1,inactive
7,Nc1ccc(C(=O)N2CC3CC(CN(Cc4ccccc4)C3)C2)cc1,inactive
8,CCCCCCCCCCCCCCC1CO1 (stereo not given),inactive
9,O=C1c2cccc(O)c2C(=O)c2c(O)cc(CO)cc21,inactive
10,CCCCCCCCN(C)C,inactive
11,Cn1c(N)nc2nc[nH]c2c1=O,inactive
12,CN(c1nccc(=O)[nH]1)C1CCN(c2nc3ccccc3n2Cc2ccc(F)cc2)CC1,inactive
13,CNS(=O)(=O)Cc1ccc2[nH]cc(CCN(C)C)c2c1,inactive
14,NC(N)=N/N=C/c1c(Cl)cccc1Cl,inactive
15,Oc1ccc(O)c2c(O)cccc12,inactive
16,Cc1cccc(C(C)(C)C)c1O,inactive
17,FC(F)(F)C(F)(F)C(F)(F)C(F)(F)C(F)(F)C(F)(F)CCI,inactive
18,N[C@H]1C(O)O[C@H](CO)[C@H](O)[C@@H]1O (stereo not given in full),inactive
19,COc1ccc(OC)c(OC)c1,inactive
20,CN(C(=O)CCCOc1ccc2[nH]c(=O)ccc2c1)C1CCCCC1,inactive

row,SMILES,Potency
1,Oc1ccc(C(O)CNCCCCCCNCC(O)c2ccc(O)c(O)c2)cc1O (stereo not given),inactive
2,CCOC(=O)CC(=O)c1cc(F)c(Cl)nc1Cl,inactive
3,CCCCCC/C=C/C=O,inactive
4,CN1CCC(OC(c2ccccc2)c2ccccc2)CC1,inactive
5,N#CCCNCCC#N,inactive
6,c1ccc(-c2nc[nH]c2-c2ccccc2)cc1,inactive
7,O=c1c2ccccc2nnn1CCl,inactive
8,COC(Cc1ccccc1)OC,inactive
9,CC[C@@H]1C[C@H](N(Cc2cc(C(F)(F)F)cc(C(F)(F)F)c2)C(C)=O)c2cc(C(F)(F)F)ccc2N1C(=O)OC(C)C,inactive
10,Cc1ccc(C(=O)C(C)CN2CCCCC2)cc1 (stereo not given),inactive
11,Cn1sccc1=O,inactive
12,C=CC(C)(CCC=C(C)C)OC(=O)c1ccccc1 (stereo not given),inactive
13,O=C1[C@H](CC[C@H](O)c2ccc(F)cc2)[C@@H](c2ccc(O)cc2)N1c1ccc(F)cc1,inactive
14,CCC(=O)OC(C)(C)C1CC=C(C)CC1 (stereo not given),inactive
15,CC(C)(C)c1cc(O)c(C(C)(C)C)cc1O,inactive
16,CCCc1ccccc1,inactive
17,O=S1(=O)c2cccc3cccc(c23)N1CCCN1CCN(c2ccc(F)cc2)CC1,inactive
18,Nc1ccc(C(=O)Nc2ccccc2N)cc1,inactive
19,CCCCOc1ccc(CC(=O)NO)cc1,inactive
20,C1=Cc2ccccc2C1,inactive
